We go through 15 molecules from PubChem BioAssay (NCI).

This is part of a sample that, as a whole, favours compounds with a hit. Of some 83,000 tested, about 20% had one in any assay.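 Results are percent growth after 48 hours of single-concentration exposure. 100 means growth as in untreated cells, lower positive values show inhibition; negative values down to -100 show cell death.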 Active and inactive are the calls of the source. How the source made its calls: active means growth percent below 10; inactive means the rest.

For the assay, the system named is MDA-MB-468 breast. Description: NCI-60 one-dose screen, 48 h (100 = growth as untreated, 0 = no growth, -100 = all killed). The settings on record: 10 µM unless noted.
As to `CN(C)c1ccc(/C=N\Nc2cc(=O)[nH]c3ccc(Cl)cc23)cc1`, the growth was 107% (inactive).
The figure for `CC(=O)OCC1CCCO1` (stereo not given) is 105% (inactive).
The figure for `C=C1C(=O)O[C@H]2[C@H]1CC/C(COC(=O)CCCCCCCC(=O)OC/C1=C/CC[C@@]3(C)O[C@H]3[C@H]3OC(=O)C(=C)[C@@H]3CC1)=C\CC[C@@]1(C)O[C@@H]21` is -21.6% (active); for `Cc1cc(N(CCCNc2ccnc3cc(Cl)ccc23)Cc2ccco2)nc(N2CCOCC2)n1` it is 80.3% (inactive).
The same measure for `COc1ccc(/C=C(/c2ccccc2)[N+](=O)[O-])c(OC)c1`: -56.5% (active); for `c1ccc2c(-c3nc4ccccc4[nH]3)cccc2c1`: -15.3% (active); for `CC/C=C\C[C@@H](O)C/C=C1/C(=O)C=C[C@H]1C/C=C\CCCC(=O)OC`: 15.9% (inactive).
For the molecule `O=C(Nc1ccccc1[N+](=O)[O-])c1ccc(Cl)c(Cl)c1`, the growth is 65.7% (inactive).
The same measure for `COc1ccc(-c2cc(=O)oc3ccc(Cl)cc23)cc1F`: 26.5% (inactive); for `OC(CCC(O)(c1ccccc1)c1ccccc1)(c1ccccc1)c1ccccc1`: 93.6% (inactive); for `COc1cc(-c2cc(-c3nc4cc(Cl)c(Cl)cc4[nH]3)[nH]n2)cc(OC)c1OC`: 51.7% (inactive).
`Oc1ccc2ccccc2c1CN1CCOCC1`: the growth is 123% (inactive).
The same measure for `Nc1ccccc1SC1CC(=O)N(c2ccc(I)cc2)C1=O` (stereo not given): 121% (inactive).
The same measure for `CCCc1c(CC)c(=N)c2ccccc2n1C`: 58.7% (inactive).
The same measure for `O=C(Nc1ccccc1)NS(=O)(=O)c1c[nH]c(=S)[nH]c1=O`: 112% (inactive).
